Rows were chosen to be rich in hits. Some 4.7% of all compounds tested hit in one or more screens of this group.
TRHR ag – qHTS for Small Molecule Agonists and Allosteric Enhancers of Human TRH Receptor: Primary Screen for Agonists; Thyrotropin-releasing hormone receptor (Homo sapiens), P34981; TRHR cells, calcium flux fluo-8, FDSS agonist mode; activation, % at 2 µM; 360,000 tested, 0.18% active; also: 0% is about no effect
Target sequence (P34981 whole entry, looked up): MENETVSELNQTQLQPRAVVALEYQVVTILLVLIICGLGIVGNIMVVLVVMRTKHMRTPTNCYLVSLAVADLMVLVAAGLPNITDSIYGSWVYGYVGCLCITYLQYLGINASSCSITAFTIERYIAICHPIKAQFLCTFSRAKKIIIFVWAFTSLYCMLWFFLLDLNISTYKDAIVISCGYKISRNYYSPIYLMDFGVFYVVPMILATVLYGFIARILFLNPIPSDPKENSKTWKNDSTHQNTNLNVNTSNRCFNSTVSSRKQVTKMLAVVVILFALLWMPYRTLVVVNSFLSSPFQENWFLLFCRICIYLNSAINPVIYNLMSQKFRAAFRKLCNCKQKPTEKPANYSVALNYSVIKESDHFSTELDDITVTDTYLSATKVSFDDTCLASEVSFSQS
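In this calcium-flux screen, cells bearing human TRHR are dye-loaded with fluo-8, baselined for 10 cycles, then exposed to library compounds; positive kinetic calcium responses during the agonist phase mark hits, with TRH as control.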
D1 agonist – Allosteric Agonists of the Human D1 Dopamine Receptor: qHTS; HEK293 T-REx D1 cells, calcium flux, agonist mode; AID 504660, 2011; activation, % at 2 µM; 360,000 tested, 1% active; also: 0% is about no effect
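Agonism was scored from calcium flux recorded over 180 s (1 read/s) after pintool compound addition, following a 10-cycle baseline. Cells were inducible force-coupled HEK293 TREx D1, plated overnight at 30 C and loaded with no-wash calcium dye.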
TRHR PAM – qHTS for Small Molecule Agonists and Allosteric Enhancers of Human TRH Receptor: Primary Screen for Enhancers; TRHR cells, fluo-8 calcium fluorescence, EC20 TRH enhancement; Thyrotropin-releasing hormone receptor (Homo sapiens), P34981; 360,000 tested, 0.66% active; enhancement, % at 2 µM; in the data active = enhancement above about 30%; also: 0% is about no effect
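TRHR-expressing cells loaded with fluo-8 calcium dye were read kinetically (ex 480/em 530) during compound addition, then stimulated with an EC20 of TRH (10 nM final). Enhancement of the Gq-mediated intracellular calcium response was scored.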
D1 potentiator – Potentiators of Human D1 Dopamine Receptor: qHTS; potentiation, % at 10 µM; 360,000 tested, 0.036% active; HEK293 TREx D1 cells, calcium flux, dopamine EC20 potentiation; D(1A) dopamine receptor (Homo sapiens), P21728; in the data active = potentiation above about 30%; also: 0% is about no effect
D1 antag – Antagonist of Human D 1 Dopamine Receptor: qHTS. activity change, negative = inhibition, % at 10 µM. HEK293 TREx D1 cells, calcium flux, dopamine EC80; active compounds read low. D(1A) dopamine receptor (Homo sapiens), P21728. 360,000 tested, 3.2% active; in the data active = activity change below about -30%; also: % is scaled to controls: 0 for no effect and ±100 for the full control effect
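Inducible Hek293 Trex D1 cells (tetracycline, overnight, 30 C). Calcium dye 30–90 min RT. Antagonist mode: EC80 dopamine added after 180 s compound read.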
Numbers without * were called inactive; . = no result given; ! = not active in a repeat. Rule as the data show it, unless noted: active = activation above about 30%; inactive = the rest.

SMILES	TRHR ag	D1 agonist	TRHR PAM	D1 potentiator	D1 antag
COc1cc(CN2CCc3nc(N4CCN(c5ccccn5)CC4)ncc3C2)cc(OC)c1OC	0	8	-1	0	-31*
Cc1nc(=O)c(-c2ccccc2)c(C)n1-c1cccc(/C=C/C(=O)O)c1	2	1	11	2	6
O=C(CC1SC(N2CCCCC2)=NC1=O)Nc1cccc(C(F)(F)F)c1 (stereo not given)	-1	1	3	-4	-34*
O=C(NCCCn1ccnc1)c1ccccc1Br	-1	3	-4	2	-11
COc1ccc(CCNC(=O)Cn2nc(C)n3c(cc4cc(F)ccc43)c2=O)cc1OC	0	2	7	-4	-14
COc1ccc(S(=O)(=O)N(CC(=O)NCC2CCCO2)C2CCCCC2)cc1OC (stereo not given)	0	1	-5	-3	-1
CC(C)C[C@H]1CN=C(Nc2ccccc2)N1CC1CCCCCC1	1	29	7	-4	-31*
N=c1n(N)c2ccccc2n1CC(=O)c1ccc(Br)cc1	-1	0	33*	3	-18
COc1ccc(CCNc2ncnc3sccc23)cc1OC	0	25	-2	-3	-39*
Cc1cc(C)c2c(CC(=O)Nc3ccc(F)cc3)coc2c1	0	10	0	1	-16
O=C1c2cccc3c(N4CCCCC4)ccc(c23)C(=O)N1c1ccccn1	156*	154*	14	-6	-27
CCOC(=O)c1c(C)n(CCNC(C)=O)c2ccc(OC)cc12	-1	0	6	-4	-3
CCOc1ccc(/C=C/c2nc(C#N)c(NCc3ccc(OC)cc3)o2)cc1	0	10	2	0	6
CC(C)OC(=O)CSc1nnc(-c2cccnc2)n1N	1	2	8	-5	-31*
O=C(NCCc1ccc(F)cc1)c1ccc(Cl)c(S(=O)(=O)N2CCOCC2)c1	1	10	-7	-9	-33*
O=C(CCS(=O)(=O)c1cccc2nonc12)N1CCOCC1	0	1	-3	-1	27
CN1C(=O)Cc2cc(S(=O)(=O)NCCc3ccc(Cl)cc3)ccc21	1	2	40*!	-1	1
Cc1cccc(N2CCN(C(=O)/C=C/c3cccs3)CC2)c1C	1	8	1	-7	-42*
CN1CCCC(CN2c3ccccc3Sc3ccccc32)C1 (stereo not given)	6	42*	2	-5	-23
Cc1ccc(C)c(N2CCN(CCCNC(=O)c3nnc(Cc4ccc(F)cc4Cl)o3)CC2)c1	0	17	-1	-4	-23
CCOC(=O)C1[C@H]2C(=O)N(C(C)c3ccc(OC)cc3)C[C@]23C=C[C@H]1O3 (stereo not given in full)	0	0	-3	2	-41*
CC(=O)Nc1ccc(S(=O)(=O)N2CCN=C2SCc2cccc(C)c2)cc1	1	8	-2	-11	-22
O=C(CCCCCCCCN1C(=O)c2ccccc2C1=O)N1CCOCC1	0	9	0	-6	-24
Cc1csc2ncc(C(=O)NCc3ccc4c(c3)OCO4)c(=O)n12	0	4	-24	-6	3
Cc1c(C(=O)NCc2ccccc2Cl)sc2ncnc(N(C)C3CCCCC3)c12	0	4	-23	2	-4
SMILES	TRHR ag	D1 agonist	TRHR PAM	D1 potentiator	D1 antag
Cc1ccc(NC(=O)Cc2nn(C)c(=O)c3ccccc23)cc1F	0	17	3	-6	-66*
O=C(NCCc1ccc(Cl)cc1)C(=O)NCC(c1ccco1)S(=O)(=O)c1ccc(Cl)cc1 (stereo not given)	0	8	-7	-5	.
COc1cccc(CNc2nc3c(-c4ccccc4)nnn3c3ccccc23)c1	-2	1	30	-5	-23
CN1CCCC(CC2c3ccccc3Sc3ccccc32)C1 (stereo not given)	5	53*	-1	-1	-41*
CCCn1nc(C(=O)Nc2ccc3c(c2)OCCO3)c2ccccc2c1=O	0	4	-5	-4	-20
Cc1cc(C)c(NC(=O)CCCN2C(=O)COc3ccc(C)cc32)c(C)c1	-1	5	22	-1	43
CCOC(=O)C1=C(CC)OC(N)=C(C#N)C1c1ccc(OC)c(OC)c1OC (stereo not given)	0	0	-2	-6	-32*
c1ccc(-c2csc(Nc3cccnc3)n2)nc1	-1	0	10	-5	-31*
O=C(CCS(=O)(=O)c1ccc(Br)s1)Nc1cc(C(F)(F)F)cc(C(F)(F)F)c1	1	9	-3	0	2
CC(=O)Nc1ccc(NC(=O)COC(=O)/C(=C/c2ccccc2)n2nnnc2C)cc1	1	2	4	-15	7
COc1ccc(OC)c(NC(=O)c2cc(-c3ccc(Cl)s3)nc3ccccc23)c1	0	1	-3	0	3
CCn1c(C)c2c([n+]1CC)CC(C)(C)CC2=O	0	-1	3	-4	-2
CC(=O)Nc1ccc(N(C(=O)c2ccco2)C(C(=O)NC2CCCC2)c2ccc(N(C)C)cc2)cc1 (stereo not given)	0	3	-2	-2	-1
Cn1nnc2c(NCc3ccccc3)ncnc21	0	1	-6	-3	.
C=CCNC(=O)CN1C(=O)NC(C)(c2ccc(OC)cc2)C1=O (stereo not given)	0	0	2	-2	-5
Nc1cc(=O)[nH]c2nnc(SCC(=O)Nc3cccc4ccccc34)n12	0	0	3	3	-45*
COc1cc(/C=C2\SC(=S)N(c3cccnc3)C2=O)ccc1O	-1	30	6	-6	-6
CCN(CC)CC(=O)N1c2ccccc2Sc2ccccc21	0	7	2	1	-26
COC(=O)c1ccc(C(=O)NC2CCCc3c2cnn3-c2ccc(C)c(C)c2)cc1 (stereo not given)	0	12	35*	-2	-21
Cc1ccc(-c2noc(Cn3nc(C(=O)O)c4ccccc4c3=O)n2)cc1	0	0	-5	0	-3
COc1cc(OC)cc(-c2c(-c3cccs3)c3cc(-c4ccc5[nH]ccc5c4)ccc3n2C)c1	1	-2	40*	0	.
O=[N+]([O-])c1ccc(N/N=C/c2ccc[nH]2)cc1	-1	79*	-6	-5	-44*

High-throughput results deposited in PubChem by National Center for Advancing Translational Sciences (NCATS).
